# Test results taken from article PMC7862700, “An all-to-all approach to the identification of sequence-specific readers for epigenetic DNA modifications on cytosine”.
# Assays:
# Assay in all cases: DAPPL (digital affinity profiling via proximity ligation, sequencing); 10 mM Tris-HCl pH 7.5, 50 mM NaCl, 1 mM DTT, 4% glycerol, room temperature, 30 min; GST-TFs on glutathione beads, 16-mer random dsDNA library, 0.1% formaldehyde crosslink after washing; high values mean tight binding
# FLI1 = biological target: T1, FLI1 (Homo sapiens, UniProt Q01543 1-452); settings: protein: recombinant; tags: N-terminal GST; dsDNA, one strand shown
# T1 sequence: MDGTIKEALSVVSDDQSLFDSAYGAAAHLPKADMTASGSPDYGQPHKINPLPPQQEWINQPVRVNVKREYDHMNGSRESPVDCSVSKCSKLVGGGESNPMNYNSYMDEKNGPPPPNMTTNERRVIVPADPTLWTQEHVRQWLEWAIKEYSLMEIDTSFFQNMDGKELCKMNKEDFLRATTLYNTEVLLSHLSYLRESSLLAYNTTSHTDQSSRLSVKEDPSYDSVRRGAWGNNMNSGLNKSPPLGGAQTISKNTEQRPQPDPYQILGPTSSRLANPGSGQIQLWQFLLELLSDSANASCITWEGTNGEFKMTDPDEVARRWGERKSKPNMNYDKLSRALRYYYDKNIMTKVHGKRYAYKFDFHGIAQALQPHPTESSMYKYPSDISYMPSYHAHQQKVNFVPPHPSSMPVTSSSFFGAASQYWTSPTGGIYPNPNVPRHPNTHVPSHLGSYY
# Method in brief: (§1)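 Sequencing on an Illumina NextSeq500 followed washing, crosslinking with 0.1% formaldehyde, proximity ligation (BsaI/T4 ligase, 1 h, 37 °C) and PCR amplification of pools that had been incubated for 30 min at room temperature with 200 nmole of a random double-stranded 16-mer DNA library in Tris/NaCl/DTT/glycerol buffer. Each pool held DNA-barcoded human transcription factors, expressed in yeast as GST fusions and captured on glutathione beads, plus a tag-only sample. Binding signal is a hexamer's read frequency for a factor divided by its frequency in the tag-only sample.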
# ELK1 = biological target: T2, ELK1 (Homo sapiens, UniProt P19419 1-428); settings: protein: recombinant; tags: N-terminal GST; dsDNA, one strand shown
# T2 sequence: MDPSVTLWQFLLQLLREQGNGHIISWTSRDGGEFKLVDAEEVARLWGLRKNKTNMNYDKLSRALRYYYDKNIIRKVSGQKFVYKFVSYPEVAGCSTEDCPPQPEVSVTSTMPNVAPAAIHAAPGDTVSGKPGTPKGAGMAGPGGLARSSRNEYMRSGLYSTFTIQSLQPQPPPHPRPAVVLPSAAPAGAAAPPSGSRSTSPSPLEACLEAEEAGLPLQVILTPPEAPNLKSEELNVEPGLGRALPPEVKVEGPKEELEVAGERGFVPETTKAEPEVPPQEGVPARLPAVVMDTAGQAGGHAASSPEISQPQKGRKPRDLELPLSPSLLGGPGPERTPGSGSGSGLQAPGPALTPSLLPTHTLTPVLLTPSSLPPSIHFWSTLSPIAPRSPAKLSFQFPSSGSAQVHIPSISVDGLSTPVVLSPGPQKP
# Method in brief: as §1
# GABPA = biological target: T3, GABPA (Homo sapiens, UniProt Q06546 1-454); settings: protein: recombinant; tags: N-terminal GST; dsDNA, one strand shown
# T3 sequence: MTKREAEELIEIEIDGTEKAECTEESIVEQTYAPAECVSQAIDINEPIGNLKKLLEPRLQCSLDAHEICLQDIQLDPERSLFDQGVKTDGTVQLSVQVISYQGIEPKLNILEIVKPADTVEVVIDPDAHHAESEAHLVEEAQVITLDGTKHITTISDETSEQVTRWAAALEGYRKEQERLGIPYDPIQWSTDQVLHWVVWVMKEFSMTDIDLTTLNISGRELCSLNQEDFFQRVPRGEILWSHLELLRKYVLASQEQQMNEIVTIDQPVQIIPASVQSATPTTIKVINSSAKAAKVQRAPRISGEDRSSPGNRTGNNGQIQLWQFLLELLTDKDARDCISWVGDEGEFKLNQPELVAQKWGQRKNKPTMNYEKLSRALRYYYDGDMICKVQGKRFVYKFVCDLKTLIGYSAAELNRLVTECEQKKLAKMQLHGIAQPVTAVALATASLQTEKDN
# Method in brief: as §1
# ERG = biological target: T4, ERG (Homo sapiens, UniProt P11308 1-479); settings: protein: recombinant; tags: N-terminal GST; dsDNA, one strand shown
# T4 sequence: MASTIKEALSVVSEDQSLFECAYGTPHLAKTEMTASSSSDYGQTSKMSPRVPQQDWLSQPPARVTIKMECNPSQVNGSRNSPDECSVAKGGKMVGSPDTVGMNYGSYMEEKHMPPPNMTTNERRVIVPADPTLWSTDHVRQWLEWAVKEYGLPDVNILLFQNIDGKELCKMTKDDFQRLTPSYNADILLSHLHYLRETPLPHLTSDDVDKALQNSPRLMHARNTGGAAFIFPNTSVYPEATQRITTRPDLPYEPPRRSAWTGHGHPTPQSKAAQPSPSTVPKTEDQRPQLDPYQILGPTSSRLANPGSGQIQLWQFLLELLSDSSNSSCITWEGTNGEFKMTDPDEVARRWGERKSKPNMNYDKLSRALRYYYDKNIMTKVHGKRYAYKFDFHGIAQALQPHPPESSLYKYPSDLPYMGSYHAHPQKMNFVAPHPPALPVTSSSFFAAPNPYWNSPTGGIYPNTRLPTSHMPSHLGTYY
# Method in brief: as §1
# ELF1 = ELF1 (Homo sapiens, UniProt P32519 1-619); settings: protein: recombinant; tags: N-terminal GST; dsDNA, one strand shown
# Method in brief: as §1
# EHF = biological target: T5, EHF (Homo sapiens, UniProt Q9NZC4 1-300); settings: protein: recombinant; tags: N-terminal GST; dsDNA, one strand shown
# T5 sequence: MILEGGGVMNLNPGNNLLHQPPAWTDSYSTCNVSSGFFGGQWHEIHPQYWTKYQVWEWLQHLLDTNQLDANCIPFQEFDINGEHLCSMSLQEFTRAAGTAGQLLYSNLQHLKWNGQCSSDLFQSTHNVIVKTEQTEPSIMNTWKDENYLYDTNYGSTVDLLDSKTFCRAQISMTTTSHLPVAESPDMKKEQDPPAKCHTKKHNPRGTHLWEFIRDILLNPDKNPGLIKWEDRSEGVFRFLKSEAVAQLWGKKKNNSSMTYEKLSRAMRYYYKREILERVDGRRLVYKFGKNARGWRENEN
# Method in brief: as §1
# SPI1 = SPI1 (Homo sapiens, UniProt P17947 1-270); settings: protein: recombinant; tags: N-terminal GST; dsDNA, one strand shown
# Method in brief: as §1
# SPIB = SPIB (Homo sapiens, UniProt Q01892 1-262); settings: protein: recombinant; tags: N-terminal GST; dsDNA, one strand shown
# Method in brief: as §1
# ELK3 = biological target: T6, ELK3 (Homo sapiens, UniProt P41970 1-407); settings: protein: recombinant; tags: N-terminal GST; dsDNA, one strand shown
# T6 sequence: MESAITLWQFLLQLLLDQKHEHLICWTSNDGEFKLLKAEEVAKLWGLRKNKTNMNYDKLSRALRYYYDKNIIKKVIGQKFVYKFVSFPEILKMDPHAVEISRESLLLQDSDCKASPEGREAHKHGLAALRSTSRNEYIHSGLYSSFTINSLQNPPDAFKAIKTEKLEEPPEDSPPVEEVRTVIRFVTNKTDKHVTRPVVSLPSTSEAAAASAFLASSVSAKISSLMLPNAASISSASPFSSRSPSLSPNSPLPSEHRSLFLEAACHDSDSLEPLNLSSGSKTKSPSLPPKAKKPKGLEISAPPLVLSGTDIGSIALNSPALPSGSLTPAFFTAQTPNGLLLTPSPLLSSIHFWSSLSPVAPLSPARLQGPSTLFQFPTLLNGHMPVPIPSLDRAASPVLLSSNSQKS
# Method in brief: as §1
# FEV = biological target: T7, FEV (Homo sapiens, UniProt Q99581 1-238); settings: protein: recombinant; tags: N-terminal GST; dsDNA, one strand shown
# T7 sequence: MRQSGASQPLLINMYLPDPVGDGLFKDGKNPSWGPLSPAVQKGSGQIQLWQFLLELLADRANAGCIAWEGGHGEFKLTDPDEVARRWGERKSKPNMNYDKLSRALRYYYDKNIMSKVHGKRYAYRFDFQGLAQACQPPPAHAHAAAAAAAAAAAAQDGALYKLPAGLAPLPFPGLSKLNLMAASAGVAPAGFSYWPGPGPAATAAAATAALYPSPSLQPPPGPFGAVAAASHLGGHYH
# Method in brief: as §1
# ETV5 = ETV5 (Homo sapiens, UniProt P41161 1-510); settings: protein: recombinant; tags: N-terminal GST; dsDNA, one strand shown
# Method in brief: as §1
# HSF1 = HSF1 (Homo sapiens, UniProt Q00613 1-529); settings: protein: recombinant; tags: N-terminal GST; chain copies: 3; dsDNA, one strand shown
# Method in brief: as §1
# SPIC = biological target: T8, SPIC (Homo sapiens, UniProt Q8N5J4 1-248); settings: protein: recombinant; tags: N-terminal GST; dsDNA, one strand shown
# T8 sequence: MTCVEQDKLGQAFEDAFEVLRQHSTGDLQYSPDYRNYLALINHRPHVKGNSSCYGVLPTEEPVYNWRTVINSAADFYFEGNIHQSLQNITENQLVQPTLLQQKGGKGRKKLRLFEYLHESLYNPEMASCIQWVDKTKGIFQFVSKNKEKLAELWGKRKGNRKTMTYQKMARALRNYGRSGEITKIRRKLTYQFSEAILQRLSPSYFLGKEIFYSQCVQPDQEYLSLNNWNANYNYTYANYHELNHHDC
# Method in brief: as §1
# ELF4 = ELF4 (Homo sapiens, UniProt Q99607 1-663); settings: protein: recombinant; tags: N-terminal GST; dsDNA, one strand shown
# Method in brief: as §1
# ELK4 = biological target: T9, ELK4 (Homo sapiens, UniProt P28324-2 1-405); settings: protein: recombinant; tags: N-terminal GST; dsDNA, one strand shown
# T9 sequence: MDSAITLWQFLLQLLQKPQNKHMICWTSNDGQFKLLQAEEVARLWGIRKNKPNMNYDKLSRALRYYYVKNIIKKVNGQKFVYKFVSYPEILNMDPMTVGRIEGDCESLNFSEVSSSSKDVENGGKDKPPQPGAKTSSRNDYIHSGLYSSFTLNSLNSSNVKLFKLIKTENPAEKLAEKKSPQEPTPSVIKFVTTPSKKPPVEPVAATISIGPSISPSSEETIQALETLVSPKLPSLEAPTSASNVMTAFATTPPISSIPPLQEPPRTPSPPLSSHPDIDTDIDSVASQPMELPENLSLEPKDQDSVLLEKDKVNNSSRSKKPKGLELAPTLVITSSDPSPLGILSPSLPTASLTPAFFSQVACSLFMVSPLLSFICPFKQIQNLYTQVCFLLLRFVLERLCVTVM
# Method in brief: as §1
# ETV2 = biological target: T10, ETV2 (Homo sapiens, UniProt O00321 1-342); settings: protein: recombinant; tags: N-terminal GST; dsDNA, one strand shown
# T10 sequence: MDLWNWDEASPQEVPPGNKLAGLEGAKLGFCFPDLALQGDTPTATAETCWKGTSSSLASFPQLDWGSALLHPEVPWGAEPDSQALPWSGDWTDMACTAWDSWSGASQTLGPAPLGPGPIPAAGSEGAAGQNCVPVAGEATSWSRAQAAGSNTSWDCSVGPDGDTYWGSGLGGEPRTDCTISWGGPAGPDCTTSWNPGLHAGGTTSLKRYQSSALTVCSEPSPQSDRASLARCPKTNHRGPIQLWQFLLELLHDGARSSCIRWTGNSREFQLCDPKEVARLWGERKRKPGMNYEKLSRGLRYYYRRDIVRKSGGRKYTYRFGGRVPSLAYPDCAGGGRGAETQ
# Method in brief: as §1
# ELF3 = biological target: T11, ELF3 (Homo sapiens, UniProt P78545 1-371); settings: protein: recombinant; tags: N-terminal GST; dsDNA, one strand shown
# T11 sequence: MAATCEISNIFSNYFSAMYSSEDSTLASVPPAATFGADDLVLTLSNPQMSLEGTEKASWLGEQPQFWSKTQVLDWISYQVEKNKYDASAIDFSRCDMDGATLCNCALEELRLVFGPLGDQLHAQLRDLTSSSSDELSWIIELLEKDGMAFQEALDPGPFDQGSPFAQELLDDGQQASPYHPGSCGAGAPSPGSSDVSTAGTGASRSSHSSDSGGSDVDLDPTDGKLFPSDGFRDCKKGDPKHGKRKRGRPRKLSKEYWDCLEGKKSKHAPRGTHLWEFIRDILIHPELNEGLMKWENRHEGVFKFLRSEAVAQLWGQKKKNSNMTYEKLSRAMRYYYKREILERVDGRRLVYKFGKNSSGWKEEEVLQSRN
# Method in brief: as §1
# CRX = CRX (Homo sapiens, UniProt O43186 1-299); settings: protein: recombinant; tags: N-terminal GST; dsDNA, one strand shown
# Method in brief: as §1
# ETV1 = ETV1 (Homo sapiens, UniProt P50549 1-477); settings: protein: recombinant; tags: N-terminal GST; dsDNA, one strand shown
# Method in brief: as §1
# CRX, sequence (O43186 whole entry): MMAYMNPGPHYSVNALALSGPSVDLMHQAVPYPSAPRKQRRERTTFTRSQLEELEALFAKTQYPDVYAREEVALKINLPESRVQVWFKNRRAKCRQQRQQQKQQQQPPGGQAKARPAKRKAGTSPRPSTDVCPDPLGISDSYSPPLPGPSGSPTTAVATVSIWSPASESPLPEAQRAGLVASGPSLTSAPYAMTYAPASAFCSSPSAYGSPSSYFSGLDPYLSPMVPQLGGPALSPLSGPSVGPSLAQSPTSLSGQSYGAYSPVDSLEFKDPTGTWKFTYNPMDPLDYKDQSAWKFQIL
# ELF4, sequence (Q99607 whole entry): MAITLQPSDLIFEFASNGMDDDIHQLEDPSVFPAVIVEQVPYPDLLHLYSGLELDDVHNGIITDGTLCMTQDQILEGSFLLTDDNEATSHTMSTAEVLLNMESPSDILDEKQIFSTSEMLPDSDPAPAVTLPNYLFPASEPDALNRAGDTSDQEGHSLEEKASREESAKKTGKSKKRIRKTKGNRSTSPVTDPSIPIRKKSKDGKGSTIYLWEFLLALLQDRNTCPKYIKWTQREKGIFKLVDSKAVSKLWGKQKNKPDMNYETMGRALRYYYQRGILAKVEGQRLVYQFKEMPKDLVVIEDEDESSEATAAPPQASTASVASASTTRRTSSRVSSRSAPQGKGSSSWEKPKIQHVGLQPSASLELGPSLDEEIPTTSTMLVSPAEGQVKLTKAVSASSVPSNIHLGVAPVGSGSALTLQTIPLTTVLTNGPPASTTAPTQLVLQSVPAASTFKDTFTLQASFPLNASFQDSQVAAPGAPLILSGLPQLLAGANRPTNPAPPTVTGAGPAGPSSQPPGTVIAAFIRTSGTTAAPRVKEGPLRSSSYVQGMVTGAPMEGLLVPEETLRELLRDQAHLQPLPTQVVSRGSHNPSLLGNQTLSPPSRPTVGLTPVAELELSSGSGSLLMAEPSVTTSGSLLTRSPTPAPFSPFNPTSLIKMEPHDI
# ETV5, sequence (P41161 whole entry): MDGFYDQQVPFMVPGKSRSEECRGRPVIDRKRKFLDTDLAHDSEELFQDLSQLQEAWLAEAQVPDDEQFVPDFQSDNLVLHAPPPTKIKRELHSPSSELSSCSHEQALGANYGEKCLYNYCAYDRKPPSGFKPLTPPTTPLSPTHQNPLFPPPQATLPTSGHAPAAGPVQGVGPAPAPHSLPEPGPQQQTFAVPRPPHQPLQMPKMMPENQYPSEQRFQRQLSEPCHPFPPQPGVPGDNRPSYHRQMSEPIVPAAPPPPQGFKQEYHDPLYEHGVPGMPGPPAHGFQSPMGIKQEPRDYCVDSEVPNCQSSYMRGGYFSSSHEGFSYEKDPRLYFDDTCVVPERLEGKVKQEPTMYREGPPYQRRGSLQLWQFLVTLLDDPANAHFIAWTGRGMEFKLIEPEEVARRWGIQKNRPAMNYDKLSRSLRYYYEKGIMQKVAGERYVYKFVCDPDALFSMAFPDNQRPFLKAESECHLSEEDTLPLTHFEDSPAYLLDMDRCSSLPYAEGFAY
# HSF1, sequence (Q00613 whole entry): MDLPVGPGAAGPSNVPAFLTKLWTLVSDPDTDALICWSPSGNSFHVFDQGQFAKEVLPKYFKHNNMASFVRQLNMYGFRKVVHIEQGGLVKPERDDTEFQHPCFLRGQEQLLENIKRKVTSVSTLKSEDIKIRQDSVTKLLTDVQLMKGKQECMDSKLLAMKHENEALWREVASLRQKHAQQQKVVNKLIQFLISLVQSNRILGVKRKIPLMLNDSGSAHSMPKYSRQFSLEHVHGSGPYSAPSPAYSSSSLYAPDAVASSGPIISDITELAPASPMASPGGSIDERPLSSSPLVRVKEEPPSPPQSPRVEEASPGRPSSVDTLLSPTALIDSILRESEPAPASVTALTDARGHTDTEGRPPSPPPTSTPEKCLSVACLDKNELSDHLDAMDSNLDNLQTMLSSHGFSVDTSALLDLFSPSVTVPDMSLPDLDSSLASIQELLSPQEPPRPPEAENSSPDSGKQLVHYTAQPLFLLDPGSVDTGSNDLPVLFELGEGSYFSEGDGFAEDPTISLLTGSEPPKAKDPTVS
# ETV1, sequence (P50549 whole entry): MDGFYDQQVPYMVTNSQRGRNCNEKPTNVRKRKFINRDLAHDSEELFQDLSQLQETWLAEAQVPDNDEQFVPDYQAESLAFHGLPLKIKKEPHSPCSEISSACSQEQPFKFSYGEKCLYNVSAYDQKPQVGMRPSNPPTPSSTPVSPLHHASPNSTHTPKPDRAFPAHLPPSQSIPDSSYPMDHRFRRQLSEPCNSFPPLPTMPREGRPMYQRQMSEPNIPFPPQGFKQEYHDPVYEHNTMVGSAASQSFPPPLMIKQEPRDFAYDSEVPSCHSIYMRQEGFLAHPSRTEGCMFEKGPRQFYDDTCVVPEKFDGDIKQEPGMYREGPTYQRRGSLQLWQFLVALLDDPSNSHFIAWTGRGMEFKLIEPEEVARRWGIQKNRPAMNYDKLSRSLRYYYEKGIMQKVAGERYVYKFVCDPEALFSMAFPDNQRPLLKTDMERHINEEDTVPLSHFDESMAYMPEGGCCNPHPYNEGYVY
# ELF1, sequence (P32519 whole entry): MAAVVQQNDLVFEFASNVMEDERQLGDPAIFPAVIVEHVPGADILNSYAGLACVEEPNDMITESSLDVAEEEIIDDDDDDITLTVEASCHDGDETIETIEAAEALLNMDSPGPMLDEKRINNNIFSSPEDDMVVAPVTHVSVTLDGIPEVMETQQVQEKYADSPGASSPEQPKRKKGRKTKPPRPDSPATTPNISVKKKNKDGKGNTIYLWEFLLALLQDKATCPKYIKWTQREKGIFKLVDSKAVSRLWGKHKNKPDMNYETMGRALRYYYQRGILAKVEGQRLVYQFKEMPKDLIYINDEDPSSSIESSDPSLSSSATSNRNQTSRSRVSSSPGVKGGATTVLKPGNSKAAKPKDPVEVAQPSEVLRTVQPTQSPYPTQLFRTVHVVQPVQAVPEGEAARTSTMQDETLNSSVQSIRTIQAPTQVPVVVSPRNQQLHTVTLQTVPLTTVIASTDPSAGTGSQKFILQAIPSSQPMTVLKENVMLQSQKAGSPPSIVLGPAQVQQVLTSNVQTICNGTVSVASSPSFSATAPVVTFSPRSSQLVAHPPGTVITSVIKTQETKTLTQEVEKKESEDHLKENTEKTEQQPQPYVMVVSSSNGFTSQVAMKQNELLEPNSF
# SPIB, sequence (Q01892 whole entry): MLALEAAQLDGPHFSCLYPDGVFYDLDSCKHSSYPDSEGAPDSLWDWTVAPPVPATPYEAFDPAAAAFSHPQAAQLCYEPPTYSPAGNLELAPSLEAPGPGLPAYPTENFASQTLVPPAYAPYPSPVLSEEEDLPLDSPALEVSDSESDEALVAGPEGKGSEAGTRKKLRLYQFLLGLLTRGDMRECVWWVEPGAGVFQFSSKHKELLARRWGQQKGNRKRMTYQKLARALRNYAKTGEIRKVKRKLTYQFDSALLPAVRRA
sequence,measurement,setting,value
TTCACG,binding signal,FLI1,"1.48 fold enrichment (6-mer frequency, TF over GST control)"
same,binding signal,ELK1,"1.44 fold enrichment (6-mer frequency, TF over GST control)"
same,binding signal,GABPA,"1.41 fold enrichment (6-mer frequency, TF over GST control)"
same,binding signal,ERG,"1.37 fold enrichment (6-mer frequency, TF over GST control)"
same,binding signal,ELF1,"1.38 fold enrichment (6-mer frequency, TF over GST control)"
same,binding signal,EHF,"1.29 fold enrichment (6-mer frequency, TF over GST control)"
same,binding signal,SPI1,"1.3 fold enrichment (6-mer frequency, TF over GST control)"
same,binding signal,SPIB,"1.31 fold enrichment (6-mer frequency, TF over GST control)"
same,binding signal,ELK3,"1.42 fold enrichment (6-mer frequency, TF over GST control)"
same,binding signal,FEV,"1.28 fold enrichment (6-mer frequency, TF over GST control)"
same,binding signal,ETV5,"1.34 fold enrichment (6-mer frequency, TF over GST control)"
same,binding signal,HSF1,"1.51 fold enrichment (6-mer frequency, TF over GST control)"
same,binding signal,SPIC,"1.45 fold enrichment (6-mer frequency, TF over GST control)"
same,binding signal,ELF4,"1.46 fold enrichment (6-mer frequency, TF over GST control)"
same,binding signal,ELK4,"1.55 fold enrichment (6-mer frequency, TF over GST control)"
same,binding signal,ETV2,"1.34 fold enrichment (6-mer frequency, TF over GST control)"
same,binding signal,ELF3,"1.41 fold enrichment (6-mer frequency, TF over GST control)"
same,binding signal,CRX,"1.26 fold enrichment (6-mer frequency, TF over GST control)"
same,binding signal,ETV1,"1.32 fold enrichment (6-mer frequency, TF over GST control)"
